Experimental findings from the supplement of paper PMC6522484 are described below.

± gives the standard deviation of the averaged measurements.

The subject of test [1] is DLD1. The test can be described thus: cell viability (CellTiter-Glo) relative to plate median (fraction of plate median); higher = more viable cells. The following applies: 5 µM; treatment time 24 h; reporter: 7TFP. A digest of the protocol: (§1)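 Library compounds were added at a final concentration of 5 µM for 24 h to colorectal cancer cells stably transduced with a lentiviral TCF/Wnt firefly luciferase reporter. Reported values are firefly luciferase or CellTiterGlo luminescence, normalised per well to the plate median. Each value averages two independent replicates.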
(ATP-based viability assays read luminescence as a measure of living cells.)

For a further test, the system named is HCT116. The test is described as above. The conditions noted are these: 5 µM; treatment time 24 h; reporter: TCF4/Wnt. A digest of the protocol:
as §1

Test [2] concerns SW480. Described as above. The following applies: 5 µM; treatment time 24 h; reporter: 7TFP. A digest of the protocol: as §1
In test [3] the test system is DLD1. The test can be described thus: TCF/Wnt firefly luciferase reporter signal relative to plate median (fraction of plate median); higher = higher Wnt reporter signal. The conditions noted are these: 5 µM; treatment time 24 h; reporter: 7TFP. A digest of the protocol: as §1
(In a reporter assay the amount or activity of a reporter protein is the signal.)

The test system of test [4] is SW480. The test is described as above. The following applies: 5 µM; treatment time 24 h; reporter: 7TFP. A digest of the protocol:
as §1

`O=C(CCBr)N1CCN(C(=O)CCBr)CC1`: the cell viability in the test on DLD1 [1] was determined as 1.07 ± 0.042; with HCT116 it was 1.035 ± 0.0071; in the test with SW480 [2], 1.025 ± 0.0071. The “TCF/Wnt firefly luciferase reporter signal” value with DLD1 [3] is 1.03 ± 0.12; in the test on SW480 [4], 1.01 ± 0.019.

As to `CC(C)C(=O)Nc1ccc([N+](=O)[O-])c(C(F)(F)F)c1`, the cell viability is 1.055 ± 0.0071 in the test on DLD1 [1], 0.984 ± 0.037 in the test with HCT116 and 1.02 ± 0.029 in the test with SW480 [2]. The “TCF/Wnt firefly luciferase reporter signal” value with DLD1 [3] worked out at 0.924 ± 0.047; with SW480 [4], 0.9955 ± 0.0064.

On to `C[C@@H]1CC[C@@]2(OC1)O[C@H]1C[C@H]3[C@@H]4CC=C5C[C@@H](O)CC[C@]5(C)[C@H]4CC[C@]3(C)[C@H]1[C@@H]2C`, for which the values for the cell viability in the test with DLD1 [1], in the test on HCT116 and in the test on SW480 [2] were 1.01 ± 0.14, 0.973 ± 0.025 and 0.93 ± 0.046, respectively. The “TCF/Wnt firefly luciferase reporter signal” value is 0.89 ± 0.063 in the test with DLD1 [3] and 0.998 ± 0.06 in the test on SW480 [4].

Turning to `CC(C)[N+](C)(CCOC(=O)C1c2ccccc2Oc2ccccc21)C(C)C`, the cell viability with DLD1 [1] was determined as 0.979 ± 0.021; in the test with HCT116, 1.01 ± 0.14; in the test on SW480 [2] it was 0.984 ± 0.017. Further, the figures for the “TCF/Wnt firefly luciferase reporter signal” value in the test on DLD1 [3] and in the test on SW480 [4] were 1.06 ± 0.1 and 1.04 ± 0.06, respectively.

Regarding `COc1cccc2c1C(=O)c1c(O)c3c(c(O)c1C2=O)CC(O)(C(C)O)CC3OC1CC(NC=O)C(O)C(C)O1` (stereo not given) [Baumycin C2], the results for the cell viability in the test on DLD1 [1], in the test with HCT116 and in the test on SW480 [2] were 1.02 ± 0.035, 1.005 ± 0.0071 and 1 ± 0.036, respectively. The figures for the “TCF/Wnt firefly luciferase reporter signal” value with DLD1 [3] and with SW480 [4] were 1.17 ± 0.12 and 1.05 ± 0.014, respectively.

Turning to `CCC(=O)OCC(=O)[C@@]1(OC(=O)CC)[C@@H](C)C[C@H]2[C@@H]3CCC4=CC(=O)C=C[C@]4(C)[C@@]3(Cl)[C@@H](O)C[C@@]21C`, the cell viability turned out to be 0.958 ± 0.0057 in the test on DLD1 [1], 0.982 ± 0.11 in the test on HCT116 and 1.01 in the test with SW480 [2]. Moreover, the “TCF/Wnt firefly luciferase reporter signal” value in the test with DLD1 [3] came out at 0.94 ± 0.044; in the test on SW480 [4], 0.941 ± 0.018.

As to `O=C(O)c1cc2ccccc2[nH]1` [Indol-2-carboxylic acid], the figures for the cell viability in the test on DLD1 [1], with HCT116 and with SW480 [2] were 0.972 ± 0.097, 0.92 ± 0.016 and 0.9215 ± 0.0064, respectively. For the same compound, the “TCF/Wnt firefly luciferase reporter signal” value is 0.8775 ± 0.005 in the test on DLD1 [3] and 0.955 ± 0.042 in the test with SW480 [4].

`CC(=O)c1oc2c(C)c3oc(=O)cc(C)c3cc2c1C` [2-Acetyl-3,5,9-trimethylfuro[3,2-g]-chromen-7-one (VFT-04)]: the cell viability amounted to 1.02 ± 0.11 in the test on DLD1 [1], 0.96 ± 0.05 with HCT116 and 1.085 ± 0.0071 in the test with SW480 [2]. For the same compound, the “TCF/Wnt firefly luciferase reporter signal” value turned out to be 1.16 ± 0.028 in the test with DLD1 [3] and 1.12 ± 0.078 in the test with SW480 [4].

Turning to `O=c1cc(-c2ccc(O)cc2)oc2cc(O[C@@H]3O[C@H](CO)[C@@H](O)[C@H](O)[C@H]3O[C@@H]3OC[C@](O)(CO)[C@H]3O)cc(O)c12`, the cell viability in the test with DLD1 [1] came out at 0.959 ± 0.052; with HCT116 it was 1.04 ± 0.057; in the test on SW480 [2], 1 ± 0.021. Also, the results for the “TCF/Wnt firefly luciferase reporter signal” value in the test on DLD1 [3] and with SW480 [4] were 1.045 ± 0.0071 and 1.04 ± 0.057, respectively.
